Test: binders from COS7 lysate, DM2A8 probe, primary screen, torsin A project, cell lysate, small-molecule microarray, fluorescence 635/667 (AID 1065)
Conditions: higher = more signal, COS7 lysate expressing mutant human TOR1A

SMILES | composite z-score
C=CCNC(=O)[C@H]1[C@@H]2C(=O)O[C@@H](c3ccccc3)[C@@H](c3ccccc3)N2[C@@H](c2ccc(OCCO)cc2)[C@]12C(=O)N(C(=O)OCCOC)c1ccc(C#CCC(C(=O)OC)C(=O)OC)cc12 | 0.948
C=CCOC(=O)[C@H]1[C@@H]2C(=O)O[C@@H](c3ccccc3)[C@@H](c3ccccc3)N2[C@@H](c2ccc(OCCOC(=O)[C@@H]3C[C@@H]4C(=O)N[C@@H](Cc5ccccc5)C(=O)N4[C@@H]3c3ccc(O)cc3)cc2)[C@]12C(=O)Nc1ccc(I)cc12 | 0.0366
CCN1C(=O)C2CC(=O)C3C(CN(S(=O)(=O)c4ccc(C)cc4)C3c3ccc(C)cc3)C2C1=O (stereo not drawn) | 0.122
C=C(C)C1CN([C@H](CO)c2ccccc2)C(=O)/C1=C\c1ccccc1 (stereo partly drawn) | 0.188
C=C(COC)C(=O)CC[C@H](OC(C)=O)c1ccc(CO)o1 | 0.275
COC(=O)C(CC#Cc1ccc2c(c1)[C@]1(C(=O)N2)[C@H](C(=O)NC[C@H](O)c2ccccc2)[C@H]2C(=O)O[C@H](c3ccccc3)[C@H](c3ccccc3)N2[C@@H]1c1ccc(O)cc1)C(=O)OC | 0.328
C=C[C@H](OC)[C@@H](O)c1ccc(OC)c(O)c1 | -1.02
CC[C@@H](O[Si](C#C[Si](C(C)C)(C(C)C)C(C)C)(C(C)C)C(C)C)c1cn(Cc2cccc(Cl)c2)nn1 | 0.6
COC(=O)C1=CC(c2ccc(CO)cc2)=CC(C2CC2)N(Cc2cc3c(cc2Br)OCO3)C=C1C(=O)OC (stereo not drawn) | 1.64
O=C(NCCN1CCOCC1)[C@@H]1c2ccccc2C(=O)N(CC23CC4CC(CC(C4)C2)C3)[C@H]1c1ccc(CO)cc1 | 0.336
COCCCNC(=O)[C@@]1(CCC(=O)OC(C)(C)C)N=C(c2ccc(OCCCO)cc2)O[C@H]1c1ccccc1 | 0.737
CN1C2C=C(c3ccc(CO)cc3)C(C3C(=O)N(C(N)=O)C(=O)C32)C1C1CC1 (stereo not drawn) | 0.103
N#Cc1ccc(NN2C(C(O)c3ccc(B(O)O)cc3)C=CC3CN(c4ccccc4)C(=O)C32)cc1 (stereo not drawn) | 0.239

Test: small molecules captured by biotinylated probe aFGF2 – biochemical, small-molecule microarray, fluorescence 635/667, stem cell growth factor project, primary screen (AID 1067);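 also: measures binding of biotinylated aFGF2 protein to printed compounds on slides; z-score merges feature fluorescence and signal-to-noise across triplicate slides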
Conditions: higher = more signal

SMILES | composite z-score
O=C(O)C1=CC[C@H]2C(=O)N(c3ccccc3)C(=O)[C@@H]12 | 0.0601
C=CC[C@H](OC(=O)Nc1ccc(SC)cc1)c1ccc(O)c(F)c1 | -0.102
COC(=O)C1(CC(C)C)C=C2C(=C(C)C(=O)C2C)CN1 (stereo not drawn) | 0.317
[N-]=[N+]=NCc1ccccc1C[C@]1(C(=O)N2CCCCC2)COC(c2ccc(OCCCO)cc2)=N1 | -0.0151
C=C[C@H](C)[C@@H](OC(=O)Nc1ccc(SC)cc1)c1ccc(OCCO)cc1 | -0.0408
COC(=O)Cn1c(C(=O)N(C)C)cc2c1C[C@H]1CN(C(=O)c3ccccc3)[C@@](Cc3ccccc3)(C(=O)OC)[C@@H]21 | -0.0493
O=C1c2ccccc2[C@](Cc2ccccc2I)(C(=O)NCCN2CCOCC2)[C@H](c2ccc(CO)cc2)N1Cc1ccccc1C(F)(F)F | -0.1
Cc1ccc(S[C@]2(C(=O)NCCN3CCOCC3)CC(=O)N(C(C)C)[C@@H]2c2ccc(CO)cc2I)cc1 | -0.0805
C=C(CCCC)C(=O)CC[C@H](OC(=O)c1ccccc1-c1ccccc1C(=O)O)c1cccc(OCCO)c1 | -0.133
[N-]=[N+]=Nc1ccccc1C[C@@]1(C(=O)NCc2ccccc2)N=C(c2ccc(OCCCO)cc2)O[C@@H]1c1ccccc1 | 0.0421
C=CCNC(=O)[C@@H]1[C@H]2C(=O)O[C@H](c3ccccc3)[C@H](c3ccccc3)N2[C@H](c2ccc(OCCO)cc2)[C@@]12C(=O)Nc1ccc(C#CC3=CCCCC3)cc12 | -0.0442
CC(C)C[C@@H]1NC(=O)[C@H]2C[C@@H](C(=O)O)[C@@H](c3cccc(OCCO)c3)N2C1=O | -0.083
CC(C)c1ccc(NN2C(C(O)C(C)c3ccccc3)C=CC3C(=O)N(c4ccccc4)C(=O)C32)cc1 (stereo not drawn) | 0.51
Cc1ccc(S(=O)(=O)N2[C@@H](c3ccccc3)C(C(=O)O)=C[C@H]2C(C)(C)C)cc1 | 0.0103
CCOC(=O)C1=CC[C@@H](c2ccccc2)N(S(=O)(=O)c2ccc(C)cc2)[C@@H]1C#N | 0.0056
COCCOC(=O)N1C(=O)[C@@]2(c3cc(C#CCC(C(=O)OC)C(=O)OC)ccc31)[C@H](C(=O)N1CCc3cc(OC)c(OC)cc3C1)[C@H]1C(=O)O[C@H](c3ccccc3)[C@H](c3ccccc3)N1[C@@H]2c1ccccc1OCCO | -0.0608
CN(C)CCCC[C@@H]1NC(=O)[C@H]2C[C@@H](C(=O)NCCCCCCNC(=O)CS)[C@@H](c3cccc(OCCO)c3)N2C1=O | -0.135
COc1cc2c(cc1O)C(C)N(Cc1sc3ccccc3c1Cl)CC2 (stereo not drawn) | -0.17

SMILES | composite z-score
COCCOC(=O)N1C(=O)[C@@]2(c3cc(C#CCC(C(=O)OC)C(=O)OC)ccc31)[C@H](c1ccc(O)cc1)N1[C@H](c3ccccc3)[C@H](c3ccccc3)OC(=O)[C@H]1[C@@H]2C(=O)N1CCc2cc(OC)c(OC)cc2C1 | -0.0538
CCOC(=O)C1=CCC(c2ccncc2)N(S(=O)(=O)c2ccc(C)cc2)C1 (stereo not drawn) | -0.0459
COC(=O)[C@@]1(Cc2ccc(F)cc2)[C@H]2c3cc(C(=O)N4CCCC4)n(Cc4ccc(C(F)(F)F)nc4)c3C[C@H]2CN1C(=O)c1ccccc1 | 0.16
CC(C)(C)OC(=O)CC[C@@]1(C(N)=O)N=C(c2ccc(OCCCO)cc2)O[C@@H]1c1ccccc1CN=[N+]=[N-] | 0.153
C=CCNC(=O)[C@H]1[C@@H]2C(=O)O[C@@H](c3ccccc3)[C@@H](c3ccccc3)N2[C@@H](c2ccc(OCCO)cc2)[C@]12C(=O)N(C(=O)OCCOC)c1ccc(C#CCC(C(=O)OC)C(=O)OC)cc12 | 0.18
C=CCOC(=O)[C@H]1[C@@H]2C(=O)O[C@@H](c3ccccc3)[C@@H](c3ccccc3)N2[C@@H](c2ccc(OCCOC(=O)[C@@H]3C[C@@H]4C(=O)N[C@@H](Cc5ccccc5)C(=O)N4[C@@H]3c3ccc(O)cc3)cc2)[C@]12C(=O)Nc1ccc(I)cc12 | -0.0861
CCN1C(=O)C2CC(=O)C3C(CN(S(=O)(=O)c4ccc(C)cc4)C3c3ccc(C)cc3)C2C1=O (stereo not drawn) | 0.0174
C=C(C)C1CN([C@H](CO)c2ccccc2)C(=O)/C1=C\c1ccccc1 (stereo partly drawn) | -0.111
C=C(COC)C(=O)CC[C@H](OC(C)=O)c1ccc(CO)o1 | -0.148
COC(=O)C(CC#Cc1ccc2c(c1)[C@]1(C(=O)N2)[C@H](C(=O)NC[C@H](O)c2ccccc2)[C@H]2C(=O)O[C@H](c3ccccc3)[C@H](c3ccccc3)N2[C@@H]1c1ccc(O)cc1)C(=O)OC | -0.121
C=C[C@H](OC)[C@@H](O)c1ccc(OC)c(O)c1 | -0.137
CC[C@@H](O[Si](C#C[Si](C(C)C)(C(C)C)C(C)C)(C(C)C)C(C)C)c1cn(Cc2cccc(Cl)c2)nn1 | -0.0594
COC(=O)C1=CC(c2ccc(CO)cc2)=CC(C2CC2)N(Cc2cc3c(cc2Br)OCO3)C=C1C(=O)OC (stereo not drawn) | 0.214
O=C(NCCN1CCOCC1)[C@@H]1c2ccccc2C(=O)N(CC23CC4CC(CC(C4)C2)C3)[C@H]1c1ccc(CO)cc1 | 0.0458
COCCCNC(=O)[C@@]1(CCC(=O)OC(C)(C)C)N=C(c2ccc(OCCCO)cc2)O[C@H]1c1ccccc1 | 0.0584
CN1C2C=C(c3ccc(CO)cc3)C(C3C(=O)N(C(N)=O)C(=O)C32)C1C1CC1 (stereo not drawn) | -0.146
N#Cc1ccc(NN2C(C(O)c3ccc(B(O)O)cc3)C=CC3CN(c4ccccc4)C(=O)C32)cc1 (stereo not drawn) | -0.0893
